Compound activity: PubChem BioAssay, several laboratories
Most compounds without a hit are left out; they make up all but 2.2% or so of the library.
TMEM16A act: TMEM16A chloride channel activators or potentiators, primary screen, cell-based, HTS | Anoctamin-1 (Mus musculus), Q8BHY3 | 340,000 tested, 0.3% active | AID 623877, 2012 | B-score at 10 µM | HEK293 TMEM16A/YFP-H148Q/I152L, iodide quench fluorescence; hits give low values;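 active = fluorescence-ratio B-score plate-corrected deviation score at least 3 library SD below zero, with starting fluorescence score within 5 deviations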;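 note: channel opened by trigger with iodide after compound preincubation; score built on the fluorescence ratio of max minus min over baseline; more negative score means more quench and so TMEM16A activation or potentiation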
M1 ag parental: counter-screen for M1 agonists: effect in parental CHO-K1 cells | activation, % at 3 µM | 360,000 tested, 0.48% active | Fluo-8 calcium fluorescence; scaled to maximal ATP response, vehicle zero; in the data active = activation above about 15%;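 note: untransfected CHO-K1 host cells lacking M1 receptor as counterscreen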
NTR1 ag: agonists of human NTR1, primary screen, imaging, U2OS cells, beta-arrestin-GFP, high content | Neurotensin receptor type 1 (Homo sapiens), P30989 | NTR1-U2OS beta-arrestin-GFP spot imaging, agonist mode | activation, % at 20 µM | 330,000 tested, 0.17% active | AID 493036, 2011;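 active = activation at or above 40% of the spot to cytoplasm intensity ratio, with at least 20 cells analyzed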
CHO-K1 Ca PAM: nonselective calcium activators in parental CHO-K1 cells, primary screen, counter-screen for M1 PAM project, cell-based, Fluo-8 calcium fluorescence, full deck, 1536-well | ATP EC20; 0% at ATP EC20, 100% at ATP max | activation, % at 3 µM | 360,000 tested, 0.02% active | AID 602247, 2012;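 active = activation above the run cutoff, the mean activation of all test compounds plus 3 SD, cut at about 40% in these data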;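 note: peak over basal fluorescence ratio in a 140 s read after ATP addition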
ANO1 block: TMEM16A chloride channel inhibitors, primary screen, cell-based, HTS | Anoctamin-1 (Mus musculus), Q8BHY3 | HEK293 TMEM16A/YFP iodide influx fluorescence, ionomycin | normalized B-score (activity score, 25-100; higher = stronger inhibition) at 10 µM | 310,000 tested, 1.2% active;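 active = ratio plate-corrected score three or more library SD toward inhibition, starting fluorescence score within five deviations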;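 note: score derived from kinetic fluorescence span divided by baseline fluorescence per well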
CHO-K1 Ca antag: counter-screen for M1 antagonists: effect in parental CHO-K1 cells; 360,000 tested, 0.6% active; inhibition, % at 3 µM; AID 602250; ATP-induced calcium, Fluo-8 fluorescence;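 active = inhibition above a per-plate cutoff, the plate's mean sample inhibition plus 3 SD, cut at about 24% in these data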
TMEM16A reconf: TMEM16A chloride channel inhibitors, confirmation, cell-based, re-confirmation | shares compounds with ANO1 block | HEK293 TMEM16A/YFP-H148Q, iodide quench fluorescence; ionomycin added to raise cell calcium | inhibition, % at 10 µM | 2,300 tested, 39% active;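 active = mean duplicate percent inhibition, scaled so buffer wells are 0 and the reference blocker 100, over three buffer SD above buffer mean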
HEK293 Ca mobil: calcium mobilization in TMEM16A/YFP HEK293 cells, confirmation, counter-screen for TMEM16A inhibitor project | Fluo4 calcium mobilization | 2,300 tested, 2% active | calcium response (% of ionomycin), % at 10 µM | shares compounds with ANO1 block | AID 652231, 2013;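 active = duplicate-averaged calcium signal over 20% of the ionomycin maximum, relative to buffer baseline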;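 note: each well's signal is peak minus trough fluorescence divided by its pre-addition baseline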
Parental YFP cnt: iodide YFP quench changes in parental YFP-HEK293, counter-screen for TMEM16A inhibitor project, cell-based. shares compounds with ANO1 block. AID 652233, 2013. ionomycin. YFP ratio F(max-min)/F0 at 10 µM. 2,300 tested, under 10 active;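 active = yellow fluorescent protein signal ratio exceeding the buffer control mean by over 5 SD of those controls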;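 note: ratio is mean of duplicate wells from kinetic YFP trace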
ClC-1 inh: ClC-1 chloride channel inhibition, selectivity assay for TMEM16A inhibitor project, cell-based, voltage-dependent ClC-1; shares compounds with ANO1 block; CHO ClC-1-YFP, iodide influx fluorescence quench; iodide control reads 0, buffer control 100; ratio percent, % at 10 µM; 2,300 tested, under 10 active; AID 652236, 2013;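 active = duplicate-mean ratio percent above the mean of iodide-only control wells, which defines zero, plus 5 of their SD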;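 note: higher percent means stronger block of ClC-1 iodide influx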
Target sequence (P35524 whole entry, looked up): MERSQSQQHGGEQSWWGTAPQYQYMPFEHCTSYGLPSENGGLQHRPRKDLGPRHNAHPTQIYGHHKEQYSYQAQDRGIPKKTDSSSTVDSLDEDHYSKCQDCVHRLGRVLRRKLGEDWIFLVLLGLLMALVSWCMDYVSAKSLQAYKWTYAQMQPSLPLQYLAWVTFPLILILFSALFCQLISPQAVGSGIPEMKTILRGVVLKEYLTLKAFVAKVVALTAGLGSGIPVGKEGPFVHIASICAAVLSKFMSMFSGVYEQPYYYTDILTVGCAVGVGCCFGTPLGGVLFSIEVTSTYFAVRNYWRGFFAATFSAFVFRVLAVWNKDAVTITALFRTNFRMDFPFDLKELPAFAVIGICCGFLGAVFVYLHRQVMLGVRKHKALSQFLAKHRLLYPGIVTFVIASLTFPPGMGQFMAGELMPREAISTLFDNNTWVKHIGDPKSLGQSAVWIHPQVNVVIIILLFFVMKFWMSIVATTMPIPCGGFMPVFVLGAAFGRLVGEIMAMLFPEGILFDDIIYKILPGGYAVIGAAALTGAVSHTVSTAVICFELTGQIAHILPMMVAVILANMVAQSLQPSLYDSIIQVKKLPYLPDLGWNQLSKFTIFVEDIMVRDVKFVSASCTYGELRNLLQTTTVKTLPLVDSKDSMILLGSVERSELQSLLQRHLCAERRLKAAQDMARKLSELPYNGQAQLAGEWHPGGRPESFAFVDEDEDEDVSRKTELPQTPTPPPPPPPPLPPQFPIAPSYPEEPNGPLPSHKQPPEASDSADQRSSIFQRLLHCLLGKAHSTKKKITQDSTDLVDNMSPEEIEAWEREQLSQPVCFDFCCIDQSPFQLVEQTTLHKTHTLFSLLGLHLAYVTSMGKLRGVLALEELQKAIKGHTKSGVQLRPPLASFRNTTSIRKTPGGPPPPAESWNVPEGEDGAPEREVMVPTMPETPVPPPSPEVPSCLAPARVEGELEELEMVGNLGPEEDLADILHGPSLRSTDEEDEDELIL
Of the large screens only hits and unclear results are named; the others gave an inactive call (follow-up assays come after a bar, where shown).

O=C(NCc1cccs1)c1csc([C@@H]2O[C@H](CO)[C@H](O)[C@H](O)[C@H]2O)n1	none (no result: TMEM16A act, NTR1 ag, ANO1 block)
CC(=O)c1ccc(N2CCN(C(=O)Nc3ccc(C(C)C)cc3)CC2)cc1	ANO1 block 100 | TMEM16A reconf 29.0% | HEK293 Ca mobil inactive | Parental YFP cnt inactive | ClC-1 inh inactive
Cc1cc(Cl)c(S(=O)(=O)N2CCN(c3ccccn3)CC2)cc1OCC(=O)NC1CCCCC1	ANO1 block 100 | TMEM16A reconf inactive | HEK293 Ca mobil inactive | Parental YFP cnt inactive | ClC-1 inh inactive
Cc1ccc(S(=O)(=O)N2C[C@H]3[C@H]4C(=O)N(C)C(=O)[C@H]4CC(=O)[C@H]3[C@@H]2c2ccccc2F)cc1	none (no result: TMEM16A act, NTR1 ag, ANO1 block)
CCCc1cc(=O)n2[nH]cc(-c3ccc(Cl)cc3)c2n1	ANO1 block 100 | TMEM16A reconf inactive | HEK293 Ca mobil inactive | Parental YFP cnt inactive | ClC-1 inh inactive
CCN1CCN(C(=O)c2cc(COc3ccc4ncccc4c3)on2)CC1	none
O=C(O)c1ccccc1-c1ccccc1C(=O)Nc1ccc2c(c1)oc(=O)c1ccccc12	none (no result: TMEM16A act, NTR1 ag, ANO1 block)
Cc1ccc(-c2noc(CSc3nnnn3C3CCCCC3)n2)cc1	ANO1 block 100 | TMEM16A reconf 30% | HEK293 Ca mobil inactive | Parental YFP cnt inactive | ClC-1 inh inactive
Nc1[nH]c(C(=O)c2ccccc2)c(-c2cccnc2)c1C(=O)NCCc1ccc(Cl)cc1Cl	none (no result: TMEM16A act, NTR1 ag, ANO1 block)
COc1cc2ncnc(Nc3ccc4c(c3)OCO4)c2cc1OC	none | TMEM16A reconf inactive | HEK293 Ca mobil inactive | Parental YFP cnt inactive | ClC-1 inh inactive
CCCCOCCCNC(=O)C[C@@H]1C[C@@]2(C(=O)OCC)CCC=C2N(Cc2ccc3c(c2)OCO3)C1=O	none (no result: TMEM16A act, NTR1 ag, ANO1 block)
Cc1cc(C)c(C)c(S(=O)(=O)NCc2ccncc2)c1C	ANO1 block 25 | TMEM16A reconf 26% | HEK293 Ca mobil inactive | Parental YFP cnt inactive | ClC-1 inh inactive
COc1ccccc1-c1nc2n(n1)C(c1ccc(Cl)cc1)C(C(N)=O)=C(C)N2 (stereo not given)	none
CCn1c2ccccc2c2nc3ccccc3nc21	none
COc1ccc(-c2cn3nc(C)c(C)nc3n2)cc1OC	none (no result: ANO1 block)
O=C(CSc1nc2ccccc2o1)Nc1ccccc1N1CCCCCC1	ANO1 block 25 | TMEM16A reconf inactive | HEK293 Ca mobil inactive | Parental YFP cnt inactive | ClC-1 inh inactive
COc1ccc(OC)c(NC(=O)CSc2nc3[nH]c(=O)[nH]c(=O)c3s2)c1	none (no result: NTR1 ag, ANO1 block)
CC(OC(=O)Cn1c(C(F)(F)F)nc2ccccc21)C(=O)N1CCCc2ccccc21 (stereo not given)	ANO1 block 100 | TMEM16A reconf inactive | HEK293 Ca mobil inactive | Parental YFP cnt inactive | ClC-1 inh inactive
Cc1cc2n(n1)C(c1cn(-c3ccccc3)nc1C)Nc1ccccc1-2 (stereo not given)	none
NC(Cc1ccc(C(F)(F)F)cc1)c1csc(Nc2ccc(C(=O)c3ccccc3)cc2)n1 (stereo not given)	none (no result: TMEM16A act, NTR1 ag, ANO1 block)
CCOC(=O)C1CC2=C(CCCC2=O)N(Cc2ccccc2)C1=O (stereo not given)	none (no result: TMEM16A act, NTR1 ag, ANO1 block)
Cc1cc(=O)oc2cc(O)cc(OCc3ccccc3)c12	none (no result: NTR1 ag, ANO1 block)
CCn1nc(C)c(CNC(=O)c2cc(COc3ccc(F)cc3Cl)on2)c1C	ANO1 block 25 | TMEM16A reconf 24.0% | HEK293 Ca mobil inactive | Parental YFP cnt inactive | ClC-1 inh inactive
CCn1c(SCC(=O)Nc2ccc3c(c2)oc2ccccc23)nnc1-c1ccc(N)cc1	ANO1 block 100 | TMEM16A reconf inactive | HEK293 Ca mobil inactive | Parental YFP cnt inactive | ClC-1 inh inactive
O=C(CSc1nnc(CNC(=O)c2cccs2)o1)NCC1CCCO1 (stereo not given)	none
COc1ccc(CCCc2nnc(SCC(=O)Nc3ncc(C)s3)o2)cc1	none
O=C(Nc1ccccc1)Nc1ccc(Cl)c(S(=O)(=O)N2CCOCC2)c1	M1 ag parental 17.6, ANO1 block 100 | TMEM16A reconf 28.5% | HEK293 Ca mobil inactive | Parental YFP cnt inactive | ClC-1 inh inactive
CC(C)C[C@H]1CN(CCCC[C@H]2CNC(=O)C(=O)N2Cc2ccccc2)C(=O)C(=O)N1CC1CCCCC1	none (no result: TMEM16A act, NTR1 ag, ANO1 block)
Cc1ccc(C(=O)CSc2nnc(COc3cccc(C)c3)o2)cc1	ANO1 block 100 | TMEM16A reconf inactive | HEK293 Ca mobil inactive | Parental YFP cnt inactive | ClC-1 inh inactive
Oc1ccc(-c2[nH]ncc2-c2ccc(Cl)cc2)c(O)c1	ANO1 block 25 | TMEM16A reconf inactive | HEK293 Ca mobil inactive | Parental YFP cnt inactive | ClC-1 inh inactive
Cc1cc(Cl)c(S(=O)(=O)N2CCCCCC2)cc1OCC(=O)NC1CCCCC1	ANO1 block 100 | TMEM16A reconf 24% | HEK293 Ca mobil inactive | Parental YFP cnt inactive | ClC-1 inh inactive
C=CCNC(=O)c1oc2ccc(S(=O)(=O)N(CC)CC)cc2c1C	ANO1 block 25 | TMEM16A reconf inactive | HEK293 Ca mobil inactive | Parental YFP cnt inactive | ClC-1 inh inactive
CCOC(=O)C1=C(C)NC(C)=C(C(=O)OC)C1c1ccco1 (stereo not given)	none
Cc1nn(-c2ccccc2)c2sc(-c3n[nH]c(=S)o3)cc12	ANO1 block 25, CHO-K1 Ca antag 25 | TMEM16A reconf inactive | HEK293 Ca mobil inactive | Parental YFP cnt inactive | ClC-1 inh inactive
Cc1ccc(-c2cn3nc(C)c(C)nc3n2)cc1	none | TMEM16A reconf inactive | HEK293 Ca mobil inactive | Parental YFP cnt inactive | ClC-1 inh inactive
COc1ccc(C(=O)/C=C2/C(=O)Nc3ccccc32)cc1	none
